Source: PubChem
Only some compounds are listed: those with a hit (about 2.9% of all), similar ones and a draw of the others.
sPLA2-III inh = Blocks human group III sPLA2 activity. Q9NZ20. QFRET BODIPY PC-A2 liposome hydrolysis, fluorescence. inhibition, % at 12.2 µM. hit rate 0.56% among 370,000;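 active = inhibition above mean plus 3 SD of compounds lying within the high and low control bounds, cut at about 19% in these data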
Myeloid diff 2 = promotes myeloid progenitor differentiation; calls only at 10 µM; hit rate 1% among 360,000; AID 624256; ER-HoxA9 myeloid progenitors, lysozyme-GFP differentiation, flow cytometry;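 active = normalized GFP-positive differentiation at or above the plate's own cutoff, the solvent-only control mean plus 3 SD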;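 note: cells exposed to compound for four days before flow analysis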
ABHD5 PLIN5 PPI = ABHD5-PLIN5 protein interaction inhibition; Split G. princeps luciferase complementation, luminescence, 4 h; inhibition, % at 4 µM; hit rate 0.78% among 360,000;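 active = inhibition above the mean inhibition across every tested compound plus 3 SD, cut at about 22% in these data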
Rtt109 HAT inh = blocks Candida albicans Rtt109/Vps75 acetyltransferase activity; Q5AAJ8; purified Rtt109/Vps75, ThioGlo CoA-SH fluorescence, 4 h; hit rate 0.16% among 330,000; AID 540336; inhibition, % at 34.9 µM;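 active = inhibition of at least 50% in every replicate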
H9c2 protect = myocardial damage modulation in H9c2 cells; H9c2 cardiomyocytes, H2O2 injury protection, ATPLite, 2 h; protection from H2O2 cell death, % at 20 µM; hit rate 0.63% among 360,000; AID 588492;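 active = compounds giving at least 50% protection of heart cells from peroxide-induced death in the single-dose screen, raw or plate-pattern-corrected value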
DAGLB inhibitor = diacylglycerol lipase beta (human) inhibition. Q8NCG7. HEK293T DAGLB membrane lysate, EnzChek fluorogenic substrate. inhibition, % at 5.17 µM. hit rate 0.059% among 340,000; in the data active = inhibition above about 34%
Target sequence (Q8NCG7 whole entry, looked up): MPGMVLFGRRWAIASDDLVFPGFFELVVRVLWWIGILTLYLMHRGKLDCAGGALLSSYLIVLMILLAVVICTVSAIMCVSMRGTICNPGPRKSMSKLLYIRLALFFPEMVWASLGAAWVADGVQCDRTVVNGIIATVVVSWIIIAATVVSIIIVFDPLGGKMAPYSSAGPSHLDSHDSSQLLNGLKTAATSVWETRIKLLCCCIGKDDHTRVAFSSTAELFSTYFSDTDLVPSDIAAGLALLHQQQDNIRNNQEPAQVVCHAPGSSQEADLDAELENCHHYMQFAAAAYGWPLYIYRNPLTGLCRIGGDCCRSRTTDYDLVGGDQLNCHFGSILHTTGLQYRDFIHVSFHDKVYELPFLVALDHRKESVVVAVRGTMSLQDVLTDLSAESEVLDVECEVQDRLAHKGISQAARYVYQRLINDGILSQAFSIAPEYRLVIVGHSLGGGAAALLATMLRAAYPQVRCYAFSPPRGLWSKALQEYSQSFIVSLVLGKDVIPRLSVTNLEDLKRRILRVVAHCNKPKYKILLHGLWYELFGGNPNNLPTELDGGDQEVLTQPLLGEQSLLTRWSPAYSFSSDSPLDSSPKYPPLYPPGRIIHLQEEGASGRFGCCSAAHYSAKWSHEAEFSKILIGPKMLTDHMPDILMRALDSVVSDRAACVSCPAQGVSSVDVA
hGIII sPLA2 conf = human GIII-sPLA2 inhibition, confirmation; hit rate 34% among 2,000; recombinant hGIII-sPLA2, BODIPY PC-A2 QFRET fluorescence; inhibition, % at 12.2 µM; shares compounds with sPLA2-III inh;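 active = mean inhibition across triplicates above the hit cutoff set in the earlier primary screen, cut at about 19% in these data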
535nm interf = optically interferes with 535nm fluorescence in sPLA2 counter-screen | shares compounds with sPLA2-III inh | BODIPY FL product fluorescence interference, QFRET | inhibition, % at 12.2 µM | hit rate 8.5% among 2,000 | AID 743282;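 active = average inhibition above the solvent-only control mean plus 3 SD, cut at about 6% in these data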
535nm interf DR = counter-screen for HGIII-sPLA2 inhibitors: 535nm fluorescence interference, dose response; 240 tested, under 10 active; IC50, µM; shares compounds with sPLA2-III inh; BODIPY FL product fluorescence interference, cell-free;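 active = IC50 at or below 10 µM; inactive = IC50 above 10 µM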
A number is an active result; n = inactive; u = inconclusive; x = no result shown; + = active, no number.

SMILES | sPLA2-III inh | Myeloid diff 2 | ABHD5 PLIN5 PPI | Rtt109 HAT inh | H9c2 protect | DAGLB inhibitor | hGIII sPLA2 conf | 535nm interf | others
CCCCCCCCN1C(=O)[C@@H](CC(=O)NCC23CC4CC(CC(C4)C2)C3)C[C@@]2(C(=O)OC)C1=C[C@H](C(C)(C)C)O[C@@H]2C | 21 | x | x | x | x | x | n | n
CCOc1ccc(C2OCCC(C)O2)cc1OC (stereo unspecified) | 20 | n | n | n | n | n | n | n
Cc1ccc(C(=O)NNC(=S)NC(=O)c2ccco2)cc1 | 22 | n | n | n | n | n | 32 | n | 535nm interf DR=n
COc1ccccc1CCNC(=O)c1cc(-c2ccccn2)nc2ccccc12 | 20 | n | n | n | n | n | n | n
O=C(CCc1nc2ccccc2c(=O)[nH]1)OCc1ccc(-c2ccccc2)cc1 | n | n | n | n | n | n | x | x
Clc1cccc(C[n+]2cc(-c3ccccc3)n3c2CCC3)c1 | 19 | n | n | n | n | n | n | n
O=C(NC(=S)NNC(=O)c1ccccc1O)c1ccccc1 | 31 | n | n | n | n | n | 25 | n
Oc1ccc(Oc2ccccc2F)c2cccnc12 | 25 | x | x | x | x | x | 26 | n
Fc1ccc(NC(=S)Nc2nccs2)cc1 | 23 | n | n | n | n | n | 28 | n | 535nm interf DR=n
S=c1[nH]cc(-c2ccc(Cl)cc2)n1Cc1ccccc1 | 24 | n | n | n | n | n | n | n
CCC(CC)COC(=O)C1=C(C)NC(=O)NC1c1ccc2c(c1)OCO2 (stereo unspecified) | n | n | n | n | n | n | x | x
NS(=O)(=O)c1cccc(NC(=O)c2cccs2)c1 | 21 | n | n | n | n | n | n | n
O=C(NC(=S)NNC(=O)c1ccccc1O)c1ccc(F)cc1 | 35 | n | n | n | n | n | 31 | n
CCN(CC)S(=O)(=O)c1ccc(C)c(NC(=S)NNC(=O)C2CC2)c1 | 20 | n | n | n | n | n | 23 | n
C=CCN1C(=O)/C(=C\c2ccco2)C(C(=O)OC)=C1C | 21 | n | n | n | n | n | n | n
COc1cccc(/C=N/N=C(\N)c2nonc2N)c1O | 20 | n | n | n | n | n | n | n
NNC(=O)Cn1nc2n(c1=O)-c1ccccc1SC2 | n | n | n | n | n | n | x | x
O=C(NCc1ccccc1)Nc1cc(Cl)ccc1Cl | n | n | n | n | n | n | x | x
C/C(=N/NC(=O)c1ccco1)c1ccc(NC(=O)c2ccc(F)cc2)cc1 | 23 | n | n | n | n | n | n | n
CC(=O)c1c(C)nc2sc3c(=N)n(N)cnc3c2c1-c1ccc(Cl)cc1 | 30 | n | n | n | n | n | n | n
C[C@]12C[C@H](O)[C@@H]3c4ccc(O)cc4CCC3[C@@H]1CCC2=O (stereo partly specified) | n | n | n | n | n | n | x | x
O=C(NC(=S)NNC(=O)c1ccccc1O)c1ccc([N+](=O)[O-])cc1 | 39 | n | n | n | n | n | 29 | n | 535nm interf DR=n
CC(=O)N1N=C(c2ccc(C)cc2)OC1c1ccc(Br)cc1 (stereo unspecified) | n | n | n | n | n | n | x | x
O=C(CN1CCCCCC1)N/N=C/c1cccs1 | n | n | n | n | n | n | x | x
Cc1ccc(S(=O)(=O)N(C)C)cc1NC(=S)NNC(=O)C1CC1 | 30 | n | n | n | n | n | n | n
SMILES | sPLA2-III inh | Myeloid diff 2 | ABHD5 PLIN5 PPI | Rtt109 HAT inh | H9c2 protect | DAGLB inhibitor | hGIII sPLA2 conf | 535nm interf | others
COc1ccc(NC(=O)CN(C)S(=O)(=O)c2cccc3nsnc23)cc1 | n | n | n | n | n | n | x | x
CN(Cc1ccccc1)C(=O)c1c[nH]c2ccc(S(=O)(=O)N3CCOCC3)cc2c1=O | 20 | n | n | n | n | n | n | n
Cc1cccc(NC2=C(NC(=O)c3ccccc3)C(=O)c3ccccc3C2=O)c1 | 24 | n | n | n | n | n | 23 | n
Cc1cccc(N2C(=O)CCC2=O)n1 | 20 | n | n | n | n | n | n | n
COC(=O)CCn1[nH]c(=O)c2ccccc2c1=O | 24 | n | n | n | n | n | n | n
Cc1cc2nnc(SCC(=O)N3CCOCC3)n2c2ccccc12 | n | n | n | n | n | n | x | x
COc1cccc(NC(=O)NCc2ccccc2Cl)c1 | n | n | n | n | n | n | x | x
CCOC(=O)C(=O)C1=CN(Cc2ccccc2)C=C(C#N)C1 | n | n | n | n | n | n | x | x
CC1Cc2nc(SCC(=O)Nc3ccc4c(c3)OCO4)n(CCc3ccccc3)c(=O)c2S1 (stereo unspecified) | n | n | n | n | n | n | x | x
Cc1ccc(S(=O)(=O)c2c(N)n(CCCN(C)C)c3nc4ccccc4nc23)cc1 | n | n | n | x | n | n | x | x
O=[N+]([O-])C1=CC=C2C(=NC3(CCCCC3)N2O)C1=NC1CCCCC1 | 19 | n | n | n | n | n | 25 | n
COC(=O)[C@@]1(Cc2ccc(F)cc2)[C@H]2c3cc(C(=O)N(C)C)n(Cc4cc(F)cc5c4OCOC5)c3C[C@H]2CN1C(=O)c1ccccc1 | n | u | n | x | x | x | x | x
O=C(NC1CCCCCC1)c1ccc(CS(=O)(=O)Cc2ccccc2F)o1 | n | n | n | n | n | n | x | x
CC1CC1C(=O)N(CCC1=CCCCC1)c1c(N)n(Cc2ccccc2)c(=O)[nH]c1=O (stereo unspecified) | n | n | n | n | n | n | x | x
COc1ccccc1NC(=O)NNC(=O)c1cc2ccccc2cc1O | 27 | n | n | n | n | n | 20 | n
Cc1cccc(NC(=S)N2CCN(c3ccc(F)cc3)CC2)c1 | 26 | n | n | x | n | n | n | n
CC(=O)OCC1=C(C(=O)O)N2C(=O)C(NC(=O)c3ccc(COc4ccc(Cl)cc4)o3)C2SC1 (stereo unspecified) | n | n | n | n | n | n | x | x
Cc1ccccc1-c1nc(-c2ccc(NC(=O)c3cccs3)cc2)no1 | n | n | n | n | n | n | x | x
Fc1ccc(-n2c(-c3ccc4c(c3)OCO4)n[nH]c2=S)cc1Cl | 23 | n | n | n | n | n | 34 | n | 535nm interf DR=n
O=C(CSC(=S)N1CCCCC1)Nc1ncc2c(n1)CCCC2=O | 22 | n | n | n | n | n | n | n
S=C(Nc1ccccc1)Nc1nccs1 | 27 | n | n | n | n | n | 30 | n | 535nm interf DR=n
O=C(/C=C/c1cccs1)c1ccc([N+](=O)[O-])cc1 | 21 | n | n | n | n | n | n | n
O=C(/C=C/NNC(=O)c1ccc(Cl)cc1)c1ccccc1 | n | n | n | n | n | n | x | x
O=C(NCCCN1CCCC1=O)c1ccc(CNS(=O)(=O)c2ccc(F)cc2)cc1 | 72 | n | n | n | n | n | n | n
Cc1ccc(NC2CNC(=O)NC2=O)cc1C (stereo unspecified) | n | n | n | n | n | n | x | x
